Holding throughout (assay): log2 ratio of Biotin-Ahx-Ub-VS probe labelling (fragment/DMSO); higher = less target engagement (more negative = stronger competition), active = hit call of the paper (q ≤ 0.05, log2 ratio ≤ -1)
Common to all, as to settings: compound concentration: 200 uM; treatment time: 3 h

The target in one test is T1, USP42 (UniProt Q9H9J4).
T1 sequence (whole entry): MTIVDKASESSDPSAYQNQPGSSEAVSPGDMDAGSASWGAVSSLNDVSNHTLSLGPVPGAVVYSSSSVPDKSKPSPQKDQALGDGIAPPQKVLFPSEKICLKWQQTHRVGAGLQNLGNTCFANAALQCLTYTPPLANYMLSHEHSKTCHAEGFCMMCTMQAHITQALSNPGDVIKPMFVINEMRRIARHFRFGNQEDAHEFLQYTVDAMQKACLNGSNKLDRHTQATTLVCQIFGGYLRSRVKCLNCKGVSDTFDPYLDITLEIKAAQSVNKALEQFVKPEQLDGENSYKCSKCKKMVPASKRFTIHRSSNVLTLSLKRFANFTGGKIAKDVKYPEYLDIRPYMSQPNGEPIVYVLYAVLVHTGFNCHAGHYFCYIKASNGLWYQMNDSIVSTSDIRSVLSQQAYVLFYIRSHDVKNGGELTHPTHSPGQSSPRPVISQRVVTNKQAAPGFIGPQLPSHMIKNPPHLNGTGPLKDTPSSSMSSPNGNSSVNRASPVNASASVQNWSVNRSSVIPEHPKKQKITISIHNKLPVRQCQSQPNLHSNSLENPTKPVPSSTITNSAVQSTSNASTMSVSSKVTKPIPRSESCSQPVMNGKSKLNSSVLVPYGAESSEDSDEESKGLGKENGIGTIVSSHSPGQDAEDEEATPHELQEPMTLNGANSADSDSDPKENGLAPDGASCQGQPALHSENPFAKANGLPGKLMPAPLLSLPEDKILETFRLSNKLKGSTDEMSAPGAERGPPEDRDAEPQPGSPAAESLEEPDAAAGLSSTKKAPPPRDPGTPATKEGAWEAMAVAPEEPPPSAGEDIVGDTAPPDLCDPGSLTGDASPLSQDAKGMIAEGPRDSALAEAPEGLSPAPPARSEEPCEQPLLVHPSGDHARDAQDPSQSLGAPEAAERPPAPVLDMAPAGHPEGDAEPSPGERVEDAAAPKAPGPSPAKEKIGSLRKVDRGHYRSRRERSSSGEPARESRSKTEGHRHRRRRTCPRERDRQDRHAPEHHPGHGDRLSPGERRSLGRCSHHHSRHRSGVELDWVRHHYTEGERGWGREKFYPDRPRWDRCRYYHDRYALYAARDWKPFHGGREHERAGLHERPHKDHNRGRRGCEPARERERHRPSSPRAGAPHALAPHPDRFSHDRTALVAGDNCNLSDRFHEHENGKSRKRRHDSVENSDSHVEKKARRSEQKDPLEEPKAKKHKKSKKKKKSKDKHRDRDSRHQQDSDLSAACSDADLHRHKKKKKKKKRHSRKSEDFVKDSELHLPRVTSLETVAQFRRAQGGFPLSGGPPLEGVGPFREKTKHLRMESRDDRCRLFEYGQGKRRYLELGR
The method, boiled down: (§1)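 Triplicate samples of HEK293T lysate, 495 µg each, received fragment at 200 µM or vehicle for 3 h, followed by Biotin-Ahx-Ub-VS (0.5 µM final) for 1 h. After NeutrAvidin enrichment of labelled DUBs and LysC/trypsin digestion, peptides were run by diaPASEF LC-MS/MS. The values are average log2 fragment/vehicle ratios from global-median-normalised Spectronaut label-free quantities, tested by unpaired t-test on proteins having ≥2 unique peptides.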

In a further test the target is USP46 (UniProt P62068). An outline of the steps: as §1
A further test addresses T2, USP47 (UniProt Q96K76).
T2 sequence (whole entry): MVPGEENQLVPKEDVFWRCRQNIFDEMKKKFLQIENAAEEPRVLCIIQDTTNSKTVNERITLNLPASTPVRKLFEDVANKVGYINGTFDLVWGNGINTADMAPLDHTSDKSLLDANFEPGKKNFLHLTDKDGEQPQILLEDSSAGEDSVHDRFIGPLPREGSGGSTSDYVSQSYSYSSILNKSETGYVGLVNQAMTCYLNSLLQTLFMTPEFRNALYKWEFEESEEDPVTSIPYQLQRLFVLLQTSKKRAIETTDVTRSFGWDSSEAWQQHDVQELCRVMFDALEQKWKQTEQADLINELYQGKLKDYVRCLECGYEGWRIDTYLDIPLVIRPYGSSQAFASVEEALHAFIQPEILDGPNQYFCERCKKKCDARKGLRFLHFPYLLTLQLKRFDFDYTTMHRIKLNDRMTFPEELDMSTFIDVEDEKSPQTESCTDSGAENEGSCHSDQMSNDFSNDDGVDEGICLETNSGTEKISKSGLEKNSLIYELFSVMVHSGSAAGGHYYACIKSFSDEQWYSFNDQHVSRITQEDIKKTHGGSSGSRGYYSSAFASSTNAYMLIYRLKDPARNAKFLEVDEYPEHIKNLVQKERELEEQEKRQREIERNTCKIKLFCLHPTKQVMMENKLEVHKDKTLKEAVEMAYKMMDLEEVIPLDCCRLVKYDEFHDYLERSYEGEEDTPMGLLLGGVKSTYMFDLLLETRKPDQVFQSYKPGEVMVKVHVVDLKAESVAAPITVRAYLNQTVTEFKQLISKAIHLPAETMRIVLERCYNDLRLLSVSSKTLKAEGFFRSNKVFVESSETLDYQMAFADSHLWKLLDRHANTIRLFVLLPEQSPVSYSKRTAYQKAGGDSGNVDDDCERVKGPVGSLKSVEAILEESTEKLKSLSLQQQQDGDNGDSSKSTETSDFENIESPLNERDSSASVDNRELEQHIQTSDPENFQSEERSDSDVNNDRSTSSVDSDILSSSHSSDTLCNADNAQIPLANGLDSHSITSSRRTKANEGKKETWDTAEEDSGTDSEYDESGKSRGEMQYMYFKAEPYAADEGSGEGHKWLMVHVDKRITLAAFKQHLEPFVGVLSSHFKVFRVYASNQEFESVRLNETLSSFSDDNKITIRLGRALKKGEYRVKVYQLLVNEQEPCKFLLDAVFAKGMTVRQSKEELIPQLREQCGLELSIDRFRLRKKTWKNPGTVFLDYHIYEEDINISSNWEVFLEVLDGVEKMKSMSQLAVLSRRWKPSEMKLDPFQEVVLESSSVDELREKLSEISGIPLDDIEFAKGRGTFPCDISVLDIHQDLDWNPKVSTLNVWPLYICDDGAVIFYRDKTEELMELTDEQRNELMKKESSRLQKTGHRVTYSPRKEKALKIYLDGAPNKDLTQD
The method, boiled down: as §1

For another test, the target named is T3, USP48 (UniProt Q86UV5).
T3 sequence (whole entry): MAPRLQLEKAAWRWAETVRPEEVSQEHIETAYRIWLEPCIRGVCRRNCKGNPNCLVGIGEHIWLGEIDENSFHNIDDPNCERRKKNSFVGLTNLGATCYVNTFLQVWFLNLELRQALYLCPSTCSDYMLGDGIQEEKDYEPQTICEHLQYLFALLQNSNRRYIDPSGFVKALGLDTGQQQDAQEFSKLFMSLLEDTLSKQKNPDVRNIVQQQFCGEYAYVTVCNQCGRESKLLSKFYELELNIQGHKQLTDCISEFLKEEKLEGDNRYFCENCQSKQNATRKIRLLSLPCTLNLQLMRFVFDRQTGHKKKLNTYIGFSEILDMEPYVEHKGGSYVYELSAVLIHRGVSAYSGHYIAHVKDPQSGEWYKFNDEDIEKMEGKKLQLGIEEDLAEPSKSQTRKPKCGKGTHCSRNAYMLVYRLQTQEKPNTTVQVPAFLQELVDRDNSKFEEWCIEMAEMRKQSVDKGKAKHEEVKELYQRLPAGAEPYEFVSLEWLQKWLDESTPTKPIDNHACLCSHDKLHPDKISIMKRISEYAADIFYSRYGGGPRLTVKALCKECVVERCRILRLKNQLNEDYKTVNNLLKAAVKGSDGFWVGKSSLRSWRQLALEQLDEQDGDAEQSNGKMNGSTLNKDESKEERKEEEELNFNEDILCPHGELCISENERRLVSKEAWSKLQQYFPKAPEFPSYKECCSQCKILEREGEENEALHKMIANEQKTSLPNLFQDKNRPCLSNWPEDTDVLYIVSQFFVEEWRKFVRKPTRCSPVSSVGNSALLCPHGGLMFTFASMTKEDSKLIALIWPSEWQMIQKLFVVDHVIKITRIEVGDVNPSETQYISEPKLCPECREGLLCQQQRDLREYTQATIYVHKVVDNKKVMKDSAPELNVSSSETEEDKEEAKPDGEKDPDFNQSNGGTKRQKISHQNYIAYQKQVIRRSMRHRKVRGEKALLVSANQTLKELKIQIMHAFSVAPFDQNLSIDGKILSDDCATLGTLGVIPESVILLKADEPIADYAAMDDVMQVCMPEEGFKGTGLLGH
An outline of the steps:
as §1

A further test deals with T4, USP5 (UniProt P45974).
T4 sequence (whole entry): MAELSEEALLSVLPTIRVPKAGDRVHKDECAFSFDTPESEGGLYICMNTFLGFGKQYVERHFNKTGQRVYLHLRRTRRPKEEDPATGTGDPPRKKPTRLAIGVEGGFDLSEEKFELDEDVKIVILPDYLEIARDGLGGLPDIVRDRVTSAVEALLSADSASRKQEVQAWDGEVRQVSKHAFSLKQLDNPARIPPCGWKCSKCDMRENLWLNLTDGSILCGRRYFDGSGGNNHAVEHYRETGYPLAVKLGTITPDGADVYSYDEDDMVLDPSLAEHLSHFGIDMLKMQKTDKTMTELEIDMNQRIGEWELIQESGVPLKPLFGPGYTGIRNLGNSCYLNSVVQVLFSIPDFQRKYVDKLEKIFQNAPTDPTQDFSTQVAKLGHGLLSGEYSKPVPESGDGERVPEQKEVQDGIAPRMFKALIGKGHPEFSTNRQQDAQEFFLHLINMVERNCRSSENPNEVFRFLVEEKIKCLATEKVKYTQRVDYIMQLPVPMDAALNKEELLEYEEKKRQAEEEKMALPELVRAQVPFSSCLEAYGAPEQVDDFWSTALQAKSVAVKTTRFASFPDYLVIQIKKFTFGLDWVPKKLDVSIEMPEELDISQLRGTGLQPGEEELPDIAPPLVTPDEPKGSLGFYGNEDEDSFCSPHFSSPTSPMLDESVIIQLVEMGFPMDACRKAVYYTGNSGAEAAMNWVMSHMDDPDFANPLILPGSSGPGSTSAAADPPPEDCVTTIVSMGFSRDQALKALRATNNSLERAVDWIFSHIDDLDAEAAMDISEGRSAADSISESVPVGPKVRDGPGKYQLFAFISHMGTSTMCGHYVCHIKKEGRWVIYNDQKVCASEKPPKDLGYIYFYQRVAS
The method, boiled down:
as §1

The target in another test is USP54 (UniProt Q70EL1). The method, boiled down:
as §1

The next test has as its target USP7 (UniProt Q93009). The method, boiled down: as §1
The target of the next test is T5, USP8 (UniProt P40818).
T5 sequence (whole entry): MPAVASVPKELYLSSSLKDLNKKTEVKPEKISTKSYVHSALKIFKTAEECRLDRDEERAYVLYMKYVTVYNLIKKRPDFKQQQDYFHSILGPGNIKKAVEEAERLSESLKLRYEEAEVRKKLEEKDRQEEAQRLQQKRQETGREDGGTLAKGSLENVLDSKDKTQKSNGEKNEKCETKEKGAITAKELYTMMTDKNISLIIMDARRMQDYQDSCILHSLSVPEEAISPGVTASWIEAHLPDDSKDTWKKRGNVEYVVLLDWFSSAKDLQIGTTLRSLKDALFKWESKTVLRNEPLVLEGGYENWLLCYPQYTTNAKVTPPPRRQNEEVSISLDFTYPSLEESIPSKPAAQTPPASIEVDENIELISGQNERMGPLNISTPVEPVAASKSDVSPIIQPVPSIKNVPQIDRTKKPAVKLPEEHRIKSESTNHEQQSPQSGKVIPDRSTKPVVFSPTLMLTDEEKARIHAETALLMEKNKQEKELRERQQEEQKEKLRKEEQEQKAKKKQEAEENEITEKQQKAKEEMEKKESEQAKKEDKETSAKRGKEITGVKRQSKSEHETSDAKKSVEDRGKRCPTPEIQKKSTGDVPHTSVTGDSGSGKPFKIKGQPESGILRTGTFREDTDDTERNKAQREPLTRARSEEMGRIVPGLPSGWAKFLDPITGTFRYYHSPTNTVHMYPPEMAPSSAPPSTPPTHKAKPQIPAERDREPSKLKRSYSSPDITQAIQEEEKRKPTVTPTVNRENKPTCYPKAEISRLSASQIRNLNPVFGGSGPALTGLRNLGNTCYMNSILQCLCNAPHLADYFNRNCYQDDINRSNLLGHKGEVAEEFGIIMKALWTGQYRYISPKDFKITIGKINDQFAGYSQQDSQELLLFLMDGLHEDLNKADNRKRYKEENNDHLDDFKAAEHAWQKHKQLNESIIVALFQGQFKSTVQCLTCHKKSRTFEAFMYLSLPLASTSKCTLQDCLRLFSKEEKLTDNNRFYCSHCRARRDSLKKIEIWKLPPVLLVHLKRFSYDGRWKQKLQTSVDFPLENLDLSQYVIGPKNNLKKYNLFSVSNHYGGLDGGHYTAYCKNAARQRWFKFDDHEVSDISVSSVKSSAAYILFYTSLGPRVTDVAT
An outline of the steps: as §1

Another test deals with USP9X (UniProt Q93008). An outline of the steps: as §1
A further test has as its target UniProt O00487. The method, boiled down:
as §1

Experimental findings from the supplement of paper PMC11732987, “Enantioselective OTUD7B fragment discovery through chemoproteomics screening and high-throughput optimisation” (Communications Chemistry, 2025) are described below.

A number with no mark means an inactive call.

Sequence of USP46 (P62068 whole entry): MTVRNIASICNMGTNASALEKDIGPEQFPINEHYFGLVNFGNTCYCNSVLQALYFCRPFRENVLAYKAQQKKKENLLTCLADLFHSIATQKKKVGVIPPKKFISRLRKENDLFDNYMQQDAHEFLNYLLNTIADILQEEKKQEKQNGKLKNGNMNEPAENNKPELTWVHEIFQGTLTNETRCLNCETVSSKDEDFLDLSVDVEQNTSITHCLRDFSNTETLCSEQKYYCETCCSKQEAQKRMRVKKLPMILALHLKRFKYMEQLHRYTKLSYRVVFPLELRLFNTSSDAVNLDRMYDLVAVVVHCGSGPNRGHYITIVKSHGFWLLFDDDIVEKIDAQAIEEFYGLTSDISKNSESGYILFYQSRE
Sequence of USP54 (Q70EL1 whole entry): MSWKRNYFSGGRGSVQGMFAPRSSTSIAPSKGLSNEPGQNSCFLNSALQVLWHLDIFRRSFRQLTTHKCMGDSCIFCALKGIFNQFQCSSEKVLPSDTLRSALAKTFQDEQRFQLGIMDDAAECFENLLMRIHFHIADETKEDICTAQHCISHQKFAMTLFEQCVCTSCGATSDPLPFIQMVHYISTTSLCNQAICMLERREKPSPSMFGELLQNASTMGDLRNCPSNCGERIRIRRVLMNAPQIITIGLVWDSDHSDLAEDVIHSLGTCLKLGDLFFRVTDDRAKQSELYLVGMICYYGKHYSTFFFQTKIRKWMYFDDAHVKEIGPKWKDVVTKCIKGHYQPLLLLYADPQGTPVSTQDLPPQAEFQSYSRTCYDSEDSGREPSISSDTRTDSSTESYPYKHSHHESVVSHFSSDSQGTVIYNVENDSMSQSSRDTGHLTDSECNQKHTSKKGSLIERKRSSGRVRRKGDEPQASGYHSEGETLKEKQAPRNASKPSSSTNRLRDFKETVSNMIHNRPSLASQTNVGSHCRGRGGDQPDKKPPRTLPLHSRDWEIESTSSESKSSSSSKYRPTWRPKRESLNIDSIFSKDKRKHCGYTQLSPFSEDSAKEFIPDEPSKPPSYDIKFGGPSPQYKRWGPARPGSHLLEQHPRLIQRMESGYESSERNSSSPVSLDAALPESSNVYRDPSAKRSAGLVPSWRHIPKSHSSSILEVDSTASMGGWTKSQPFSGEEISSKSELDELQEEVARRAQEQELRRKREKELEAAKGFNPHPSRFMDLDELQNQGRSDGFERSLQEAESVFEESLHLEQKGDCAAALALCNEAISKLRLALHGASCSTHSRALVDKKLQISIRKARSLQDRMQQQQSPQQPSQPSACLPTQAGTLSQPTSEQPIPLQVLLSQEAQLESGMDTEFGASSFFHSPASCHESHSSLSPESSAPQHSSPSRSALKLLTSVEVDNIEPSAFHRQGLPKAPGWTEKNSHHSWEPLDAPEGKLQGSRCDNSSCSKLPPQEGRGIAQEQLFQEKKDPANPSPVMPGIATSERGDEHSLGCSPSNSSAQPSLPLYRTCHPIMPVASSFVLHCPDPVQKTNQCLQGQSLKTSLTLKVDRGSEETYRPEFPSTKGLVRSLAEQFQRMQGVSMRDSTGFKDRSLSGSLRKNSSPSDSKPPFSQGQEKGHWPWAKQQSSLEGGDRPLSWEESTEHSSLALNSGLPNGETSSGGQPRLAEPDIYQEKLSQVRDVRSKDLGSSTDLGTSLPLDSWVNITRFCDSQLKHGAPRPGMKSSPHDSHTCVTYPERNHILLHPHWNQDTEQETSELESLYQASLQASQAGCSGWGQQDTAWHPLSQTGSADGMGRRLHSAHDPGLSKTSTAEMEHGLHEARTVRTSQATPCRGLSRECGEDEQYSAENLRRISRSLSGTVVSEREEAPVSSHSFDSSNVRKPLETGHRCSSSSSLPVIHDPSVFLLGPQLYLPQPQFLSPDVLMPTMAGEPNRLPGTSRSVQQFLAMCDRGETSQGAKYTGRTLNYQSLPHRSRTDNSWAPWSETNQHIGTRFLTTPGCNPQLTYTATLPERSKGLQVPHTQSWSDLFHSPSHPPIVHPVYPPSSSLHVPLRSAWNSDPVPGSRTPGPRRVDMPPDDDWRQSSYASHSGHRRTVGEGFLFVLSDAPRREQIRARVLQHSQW
Sequence of USP7 (Q93009 whole entry, looked up): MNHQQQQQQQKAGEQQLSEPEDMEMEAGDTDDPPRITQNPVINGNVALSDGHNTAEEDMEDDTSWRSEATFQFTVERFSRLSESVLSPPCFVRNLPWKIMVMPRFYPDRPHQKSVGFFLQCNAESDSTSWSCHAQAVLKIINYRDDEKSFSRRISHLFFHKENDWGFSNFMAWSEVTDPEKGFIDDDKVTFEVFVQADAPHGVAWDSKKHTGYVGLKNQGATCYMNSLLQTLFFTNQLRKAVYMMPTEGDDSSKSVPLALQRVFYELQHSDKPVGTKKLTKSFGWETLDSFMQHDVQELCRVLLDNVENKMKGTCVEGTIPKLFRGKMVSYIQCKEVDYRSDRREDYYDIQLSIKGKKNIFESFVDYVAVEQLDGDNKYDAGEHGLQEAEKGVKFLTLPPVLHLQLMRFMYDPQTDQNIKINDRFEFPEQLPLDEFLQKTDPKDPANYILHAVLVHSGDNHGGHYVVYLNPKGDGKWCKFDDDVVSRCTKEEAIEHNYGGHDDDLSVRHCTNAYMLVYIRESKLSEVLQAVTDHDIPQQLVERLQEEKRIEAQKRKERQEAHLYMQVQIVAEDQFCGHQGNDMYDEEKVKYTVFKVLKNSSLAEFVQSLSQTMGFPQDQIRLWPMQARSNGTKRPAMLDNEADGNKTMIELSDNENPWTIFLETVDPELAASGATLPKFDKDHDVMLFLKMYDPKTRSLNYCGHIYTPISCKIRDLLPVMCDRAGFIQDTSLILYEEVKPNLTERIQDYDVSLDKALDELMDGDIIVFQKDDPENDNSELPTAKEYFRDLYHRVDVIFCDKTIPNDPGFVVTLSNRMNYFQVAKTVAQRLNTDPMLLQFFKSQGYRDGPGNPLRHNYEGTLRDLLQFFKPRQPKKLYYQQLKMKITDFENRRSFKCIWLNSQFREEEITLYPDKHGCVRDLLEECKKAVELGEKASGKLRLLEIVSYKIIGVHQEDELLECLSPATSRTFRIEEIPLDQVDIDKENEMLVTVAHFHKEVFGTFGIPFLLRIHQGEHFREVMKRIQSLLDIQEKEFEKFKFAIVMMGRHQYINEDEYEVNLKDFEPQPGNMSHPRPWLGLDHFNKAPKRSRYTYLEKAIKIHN
Sequence of UniProt O00487 (O00487 whole entry): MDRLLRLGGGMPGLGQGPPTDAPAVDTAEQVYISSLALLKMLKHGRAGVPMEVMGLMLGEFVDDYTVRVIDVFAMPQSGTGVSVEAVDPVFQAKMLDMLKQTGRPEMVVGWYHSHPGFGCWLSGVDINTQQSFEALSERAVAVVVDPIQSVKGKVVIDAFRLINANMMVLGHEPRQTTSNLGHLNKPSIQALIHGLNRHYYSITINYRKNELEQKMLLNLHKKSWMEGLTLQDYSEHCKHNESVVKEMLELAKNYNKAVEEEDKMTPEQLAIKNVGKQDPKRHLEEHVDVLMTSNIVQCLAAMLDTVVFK

Take `O=C(CCl)N1CCc2sccc2C1`: the “log2 ratio of Biotin-Ahx-Ub-VS probe labelling” value is 0.32 in the test with USP42; -0.578 in the test with USP46; -0.774 in the test with USP47; -0.677 in the test with USP48; -0.108 with USP5; -0.356 in the test with USP54. Further, the “log2 ratio of Biotin-Ahx-Ub-VS probe labelling” value in the test with USP7 is -1.34 (active); in the test with USP8 it was 0.015; in the test with USP9X, -0.286; in the test with UniProt O00487 it was 0.0182.
